From PubChem BioAssay AID602 (SRMLSC, 2007)
Screen size: about 85,000 compounds; about 35 (0.04%) were called active.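 The calls were made as follows: active = viability drop by adding the cancer drug above about 55%, with treated viability meeting a 40% cutoff (limit read from the data); inactive = the rest, inconclusive results apart.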 Many of the other results were omitted from the sample, so actives are more common in it than they were.

Assay: MRP1 drug-resistance reversers in H69AR cells – cell-based, doxorubicin co-treatment, primary screen (AID 602);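 as to differential viability (reversal): larger differential means the compound sensitizes cells more to doxorubicin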
Settings: CellTiter-Glo, 72 h, at 10 µM; for differential viability (reversal): stronger effect = higher value
[1] = H69AR cells + 2 uM doxorubicin, measured here: viability with 2 uM doxorubicin, stronger effect = lower value
[2] = H69AR cells, measured here: cytotoxicity without doxorubicin

SMILES	differential viability (reversal) (H69AR cells + 2 uM doxorubicin)	viability [1] [%]	viability [2] [%]
CCN(N=Nc1nonc1OC)c1nonc1OC	9.43% (inactive)	86.2	95.7
CCOc1ccc(CN(CCCl)CCCl)cc1C(=O)OC	-29% (inactive)	83.1	54.1
CC(=O)NC(=O)NC(C)Cc1ccccc1 (stereo not given)	-9.72% (inactive)	96.7	87
Cn1c(O)c(C=NCCN2CCNCC2)c(=O)n(C)c1=O	8.13% (inactive)	85.1	93.2
CSC1=NP(=S)(SC)N(C)c2nc3n(c21)CCC3 (stereo not given)	57.9% (active)	27.2	85.1
